Screening results deposited in PubChem by several laboratories.
Rows were chosen to be rich in hits. Some 5.3% of all compounds tested hit in one or more screens of this group.
PostGolgi yeast = growth inhibition of a yeast mutant, post-Golgi transport screen; post-Golgi transport phenotypic cell assay; 98,000 compounds, 0.9% hits; inhibition, % at 10 µM;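 note: yeast cells grown in 1536-well plates; yeast grown about 18 h at 30C before absorbance read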
PostGolgi ctrl = growth of the yeast control strain, post-Golgi counter-screen | efflux-deficient yeast background strain, growth absorbance A615, 16 h | inhibition, % at 10 µM | 98,000 compounds, 5% hits | AID 738
MT1-MMP txn act = MT1-MMP promoter transcription activation. activation factor at 10 µM. 86,000 compounds, 0.16% hits. HT1080 MT1-MMP promoter luciferase reporter, luminescence, overnight; stronger effect = higher value. AID 750;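 active = activation factor of at least 2 for MT1-MMP transcription at 10 µM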
Measles CPE = protection of cells from measles virus | Measles virus-infected cells, CPE protection, absorbance | protection (pct of control), % at 4 µM | 140,000 compounds, 1.5% hits; in the data active = protection mostly above about 24%, no sharp cut-off; inactive = mostly below about 26%
Numbers without * were called inactive; · = no result given. Cut-off read from the data, not from the text of the source, unless noted: active = inhibition above about 30%; inactive = the rest.

SMILES	PostGolgi yeast	PostGolgi ctrl	MT1-MMP txn act	Measles CPE
O=C(CCN1C(=O)C2C3C=CC(C3)C2C1=O)Nc1c(F)cccc1F (centres undefined)	11.5	39.3*	0.9	2.6
Cc1cc(C)n(CC(=O)N/N=C/c2cc([N+](=O)[O-])ccc2O)n1	·	·	·	7.4
O=C1C2C(c3ccccc3)C=CC(c3ccccc3)C2C(=O)N1c1ccncc1 (centres undefined)	-5.0	34.1*	·	8.7
O=C(COC(=O)c1ccccc1Nc1ccc(SC(F)F)cc1)NCc1ccco1	-3.8	32.3*	·	11.6
S=c1[nH]nc(-c2ccncc2)n1Cc1ccccc1	-0.5	11.8	1	2.0
CCOc1ccc(S(=O)(=O)n2cnc3cc(C)c(C)cc32)cc1	0.8	10.2	1.2	40.4
CC1CC(=O)Nc2ccccc2N1S(=O)(=O)c1cccc(Cl)c1 (centres undefined)	·	·	·	39.3*
Cc1ccc(C(=O)c2cc([N+](=O)[O-])ccc2N2CCCCC2)c(C)c1	·	·	·	1.5
Cc1cc(C)nc(SCC(=O)Nc2sc3c(c2C#N)CCC(C)C3)n1 (centres undefined)	·	·	1.4	·
O=C(COc1ccc2ccccc2c1)NCCn1ccc2ccccc21	-22.1	47.5*	·	13.2
COc1ccc(-c2c3c(=O)n(C)c(=O)n(C)c3cn2C2CCCCC2)cc1	-18.1	41.1*	1.2	12.9
O=[N+]([O-])c1ccc(CSc2nnc(SCc3ccc(Cl)cc3)s2)cc1	·	·	·	3.7
COC(=O)CCC(=O)COc1ccccc1C#N	-3.8	0.0	1.3	40.5*
COc1ccc(C(CC(=O)Nc2cc([N+](=O)[O-])ccc2OC)c2ccccc2)cc1 (centres undefined)	·	·	·	11.0
Cn1c(CNc2nc3ccccc3n2C)nc2ccccc21	0.6	-1.1	1.4	6.2
OC1(c2ccc(OC(F)F)cc2)CSC(=Nc2cccnc2)N1C1CC1 (centres undefined)	-6.3	30.5*	1	7.5
Cc1ccc(Oc2ccccc2/C=C/C(=O)O)cc1	6.6	3.7	·	15.3
CC1CCN(C(=O)Cn2cc(C#N)c3ccccc32)CC1	·	·	1	19.2
CCC(Oc1ccccc1)C(=O)Nc1nnc(C(F)(F)F)s1 (centres undefined)	8.4	48.2*	1	13.1
COc1ccc(N(CC(=O)N2CCc3ccccc3C2)S(C)(=O)=O)cc1OC	2.7	15.2	1.2	10.4
O=C1CC(C(=O)N(c2cccc(F)c2)C(C(=O)NC2CCCC2)c2ccccn2)CS1 (centres undefined)	3.7	37.3*	1.3	5.5
Cc1ccc(NC(CNS(=O)(=O)c2ccc(Cl)cc2)c2ccccc2)cc1 (centres undefined)	-0.5	30.5*	·	6.6
O=C(CCSc1nnc(-c2ccncc2)o1)Nc1ccc(Cl)cc1	101.5*	99.2*	1	25.8
CCOC(=O)c1cccc(C(=O)OCC)n1	-3.5	5.5	1	7.4
CC(C(=O)Nc1ncn[nH]1)N1C(=O)c2ccccc2C1=O (centres undefined)	·	·	1.2	14.1
SMILES	PostGolgi yeast	PostGolgi ctrl	MT1-MMP txn act	Measles CPE
COC(=O)c1ccc(N2C(=O)CC(N3CCOCC3)C2=O)cc1 (centres undefined)	20.9	-3.6	1.1	40.2*
COc1ccc(S(=O)(=O)NCCSC(C)(C)C)c(Cl)c1Cl	0.8	31.3*	1.2	17.6
Fc1ccc(-n2c(-c3ccco3)nc3nc4ccccc4nc32)cc1	-12.3	10.9	1.1	1.8
COc1ccc(-c2n[nH]c(C)c2-c2ccc(Cl)cc2)c(O)c1	13.2	76.8*	1.1	1.2
Clc1ccc(-c2nnc3sc(Cc4cccs4)nn23)cc1	·	·	1.2	2.5
CC(C)n1c2ccccc2c2nc3ccccc3nc21	1.4	46.4*	1.1	16.7
O=C(C1CCCN(S(=O)(=O)c2ccccc2[N+](=O)[O-])C1)N1CCCC1 (centres undefined)	·	·	·	7.4
O=C(N/N=C/C=C/c1ccccc1)c1cc2c(ccc3ccccc32)o1	1.0	9.8	·	3.6
CCc1nnc(NC(=O)c2nc3nc(C)cc(C)n3n2)s1	7.8	0.6	·	6.7
O=C(CSc1nc2ccccc2c(=O)n1Cc1ccco1)N1CCN(c2ccccc2)CC1	0.6	35.7*	1.2	44.6*
O=C(/C=C/c1cccs1)Nc1cccc(NC(=O)/C=C/c2cccs2)n1	·	·	·	90.0*
Cc1ccc(OCc2nnc(SCC(=O)O)n2N)cc1	15.4	-11.2	1.1	39.7*
COC(=O)C12CC3CC(C1)CC(n1cnc(Cl)n1)(C3)C2	·	·	2.3*	1.6
O=C(Nc1sc2c(c1C(=O)NCC1CCCO1)CCCC2)c1cccs1 (centres undefined)	86.5*	68.3*	1.2	15.9
Cc1ccc(S(=O)(=O)NC(=O)c2cc(C)n(-c3ccc(N(C)C)cc3)c2C)cc1	·	·	·	4.0
CCOc1ccc(-n2cnnn2)cc1S(=O)(=O)Nc1c(C)cccc1C	-1.1	42.2*	1.1	16.8
COc1ccccc1NC(=O)NCCN1C(=O)C2C3C=CC(C3)C2C1=O (centres undefined)	-7.0	42.0*	1.1	1.6
COc1ccc(/C=N/n2c(-c3cccs3)n[nH]c2=S)cc1	1.6	39.7*	·	22.2
COc1ccc(Oc2c(C=O)c3ccccc3n2C)cc1	-12.0	6.5	·	25.4
Cc1ccc(C(C)C)c(OCCCN2CC(C)OC(C)C2)c1 (centres undefined)	82.7*	27.6	1.1	4.4
COc1cccc(C(=O)NCCn2ccc3ccccc32)c1	-6.8	40.4*	1.5	2.3
CCOC(=O)C1=C(C)N(CCCC(=O)O)C(=O)NC1C(CC)CC (centres undefined)	·	·	1.1	·
Cc1sc(/N=C/c2ccccc2O)c(C#N)c1C	4.3	-1.7	2*	22.5
Cc1cc(/C=N/n2cnnc2)c(C)n1-c1ccc(OCc2ccc(Cl)cc2Cl)cc1	21.3	96.2*	·	3.1
COc1ccc(NC2=CC(=O)N(C)C2=O)cc1	·	·	·	23.3
SMILES	PostGolgi yeast	PostGolgi ctrl	MT1-MMP txn act	Measles CPE
C=CCOc1c(CNc2ccc(S(N)(=O)=O)cc2)cccc1OC	·	·	1.2	27.6
CC(=O)NC(C)C(=O)OCC(=O)c1ccc(Cl)s1 (centres undefined)	25.3	35.9*	1.1	6.6
Cn1c(Cl)cnc1C1CC(=O)c2cc(Cl)ccc2O1 (centres undefined)	-1.8	38.3*	0.6	5.1
Cc1nn(-c2ccccc2)c2nc(C(F)(F)F)[nH]c(=O)c12	·	·	·	40.9*
Cc1ccc(-n2c3c(c(=O)[nH]c2=O)C(C(F)(F)F)(C(F)(F)F)NC(=O)N3)cc1	24.9	5.5	1.2	23.1
Cc1[nH]nc2c1C1(CCN(Cc3ccccc3)CC1)C(C#N)=C(N)O2	-10.1	-4.3	1.2	26.7
CCC1=C2CC[C@H]3C(=O)NC(=O)[C@H]3[C@H]2[C@@]2(C)C(=NCCc3c[nH]c4ccccc34)OC(=O)N2C1=O	·	·	1.2	·
COc1ccc(N(CC(=O)N2CCN(C)CC2)S(C)(=O)=O)cc1OC	-0.2	-5.4	1	50.5*
CCc1ccc(-n2c(O)cnc2Nc2nc(C)cc(C)n2)cc1	-5.2	-1.4	1	6.7
O=C1c2cccc3cccc(c23)C(=O)N1c1cccnc1	4.0	2.3	1.5	2.4
